Experimental data: ChEMBL document CHEMBL2218924, “A broad activity screen in support of a chemogenomic map for kinase signalling research and drug discovery” (Biochem J, 2013); call rule not given here

What was measured:
[1] = target: T1, Ephrin type-B receptor 1 (Homo sapiens) (UniProt P54762); details: at 10 µM
T1 sequence (whole entry): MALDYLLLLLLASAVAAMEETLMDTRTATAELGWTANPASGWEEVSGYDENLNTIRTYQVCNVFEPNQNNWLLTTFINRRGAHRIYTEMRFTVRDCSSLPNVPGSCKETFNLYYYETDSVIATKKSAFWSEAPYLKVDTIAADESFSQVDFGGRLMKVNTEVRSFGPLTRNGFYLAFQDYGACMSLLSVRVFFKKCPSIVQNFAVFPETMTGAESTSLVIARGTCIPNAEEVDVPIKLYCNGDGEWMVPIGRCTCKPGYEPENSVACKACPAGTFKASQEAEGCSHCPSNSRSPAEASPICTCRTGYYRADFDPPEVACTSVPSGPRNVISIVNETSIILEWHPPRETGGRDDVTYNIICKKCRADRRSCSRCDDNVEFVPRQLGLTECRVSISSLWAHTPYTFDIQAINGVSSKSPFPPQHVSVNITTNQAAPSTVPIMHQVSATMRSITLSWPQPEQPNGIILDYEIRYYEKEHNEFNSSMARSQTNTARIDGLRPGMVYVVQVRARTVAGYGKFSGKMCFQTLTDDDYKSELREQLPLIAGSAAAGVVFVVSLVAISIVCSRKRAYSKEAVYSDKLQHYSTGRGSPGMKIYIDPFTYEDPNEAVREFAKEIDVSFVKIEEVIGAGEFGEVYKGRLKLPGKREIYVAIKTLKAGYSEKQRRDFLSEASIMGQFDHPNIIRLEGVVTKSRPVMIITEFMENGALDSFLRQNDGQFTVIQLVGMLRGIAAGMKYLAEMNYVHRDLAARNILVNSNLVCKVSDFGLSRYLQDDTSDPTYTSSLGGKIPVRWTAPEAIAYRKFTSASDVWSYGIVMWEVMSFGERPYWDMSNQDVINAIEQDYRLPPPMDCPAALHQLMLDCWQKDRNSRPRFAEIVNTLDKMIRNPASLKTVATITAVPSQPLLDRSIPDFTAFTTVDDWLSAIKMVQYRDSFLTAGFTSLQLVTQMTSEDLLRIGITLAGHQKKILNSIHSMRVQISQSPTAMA

[2] = target: T2, Ephrin type-B receptor 2 (Homo sapiens) (UniProt P29323); details: at 1 µM
T2 sequence (whole entry): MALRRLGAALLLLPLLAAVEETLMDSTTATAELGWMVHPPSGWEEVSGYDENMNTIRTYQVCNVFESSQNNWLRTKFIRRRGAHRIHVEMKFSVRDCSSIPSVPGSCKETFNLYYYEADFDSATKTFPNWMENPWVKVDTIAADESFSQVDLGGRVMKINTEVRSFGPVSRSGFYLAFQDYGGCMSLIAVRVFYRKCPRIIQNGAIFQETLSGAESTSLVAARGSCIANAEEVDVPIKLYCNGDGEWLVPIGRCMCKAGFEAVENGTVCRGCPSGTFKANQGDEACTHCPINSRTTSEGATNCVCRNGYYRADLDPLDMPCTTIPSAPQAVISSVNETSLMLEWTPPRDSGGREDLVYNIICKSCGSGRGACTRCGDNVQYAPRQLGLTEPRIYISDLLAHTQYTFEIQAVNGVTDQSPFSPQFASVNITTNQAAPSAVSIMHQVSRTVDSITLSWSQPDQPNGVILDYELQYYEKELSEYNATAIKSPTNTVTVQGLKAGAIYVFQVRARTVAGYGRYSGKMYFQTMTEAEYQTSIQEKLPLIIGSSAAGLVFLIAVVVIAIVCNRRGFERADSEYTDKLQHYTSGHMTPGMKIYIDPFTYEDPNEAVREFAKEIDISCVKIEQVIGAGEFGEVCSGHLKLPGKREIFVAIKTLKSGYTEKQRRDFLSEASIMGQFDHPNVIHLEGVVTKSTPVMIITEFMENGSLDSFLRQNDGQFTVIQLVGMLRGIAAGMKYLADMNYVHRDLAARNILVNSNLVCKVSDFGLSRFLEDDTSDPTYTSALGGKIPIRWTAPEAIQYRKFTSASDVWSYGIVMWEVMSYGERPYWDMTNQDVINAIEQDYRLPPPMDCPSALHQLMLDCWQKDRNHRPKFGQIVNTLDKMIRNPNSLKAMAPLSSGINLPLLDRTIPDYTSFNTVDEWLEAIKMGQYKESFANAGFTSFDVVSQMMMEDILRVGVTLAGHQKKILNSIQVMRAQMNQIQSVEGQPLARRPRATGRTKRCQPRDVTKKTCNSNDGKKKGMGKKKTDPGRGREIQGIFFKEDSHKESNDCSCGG

[3] = target: T2, Ephrin type-B receptor 2 (Homo sapiens); details: at 10 µM
[4] = target: T3, Ephrin type-B receptor 3 (Homo sapiens) (UniProt P54753); details: at 1 µM
T3 sequence (whole entry): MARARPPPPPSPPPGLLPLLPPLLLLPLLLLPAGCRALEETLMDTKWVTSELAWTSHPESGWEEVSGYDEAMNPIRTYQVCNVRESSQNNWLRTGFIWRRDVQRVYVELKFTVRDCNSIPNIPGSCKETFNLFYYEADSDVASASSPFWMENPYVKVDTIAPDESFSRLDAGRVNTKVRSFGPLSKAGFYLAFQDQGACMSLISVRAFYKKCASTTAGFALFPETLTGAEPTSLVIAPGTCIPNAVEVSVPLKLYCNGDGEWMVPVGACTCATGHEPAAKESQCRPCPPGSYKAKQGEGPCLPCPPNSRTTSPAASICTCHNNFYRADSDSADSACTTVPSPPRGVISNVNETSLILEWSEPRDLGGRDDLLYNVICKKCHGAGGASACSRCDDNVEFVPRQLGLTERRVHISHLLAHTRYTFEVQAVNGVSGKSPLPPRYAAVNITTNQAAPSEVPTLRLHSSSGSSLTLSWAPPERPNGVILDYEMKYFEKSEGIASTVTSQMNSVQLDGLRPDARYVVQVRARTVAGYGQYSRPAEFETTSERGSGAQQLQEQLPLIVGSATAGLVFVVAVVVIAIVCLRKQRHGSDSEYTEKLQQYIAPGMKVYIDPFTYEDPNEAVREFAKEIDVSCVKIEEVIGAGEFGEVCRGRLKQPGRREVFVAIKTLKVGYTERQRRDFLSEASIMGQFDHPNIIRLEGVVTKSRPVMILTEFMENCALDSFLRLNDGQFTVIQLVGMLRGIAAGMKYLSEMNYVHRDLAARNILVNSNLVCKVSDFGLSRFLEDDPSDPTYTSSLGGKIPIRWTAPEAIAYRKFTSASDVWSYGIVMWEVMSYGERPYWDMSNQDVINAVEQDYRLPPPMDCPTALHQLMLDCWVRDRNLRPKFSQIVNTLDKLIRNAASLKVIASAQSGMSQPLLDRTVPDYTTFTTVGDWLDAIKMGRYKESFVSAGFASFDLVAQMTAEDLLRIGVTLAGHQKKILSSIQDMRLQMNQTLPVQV

[5] = target: T3, Ephrin type-B receptor 3 (Homo sapiens); details: at 10 µM
[6] = target: T4, Ephrin type-B receptor 4 (Homo sapiens) (UniProt P54760); details: at 1 µM
T4 sequence (whole entry): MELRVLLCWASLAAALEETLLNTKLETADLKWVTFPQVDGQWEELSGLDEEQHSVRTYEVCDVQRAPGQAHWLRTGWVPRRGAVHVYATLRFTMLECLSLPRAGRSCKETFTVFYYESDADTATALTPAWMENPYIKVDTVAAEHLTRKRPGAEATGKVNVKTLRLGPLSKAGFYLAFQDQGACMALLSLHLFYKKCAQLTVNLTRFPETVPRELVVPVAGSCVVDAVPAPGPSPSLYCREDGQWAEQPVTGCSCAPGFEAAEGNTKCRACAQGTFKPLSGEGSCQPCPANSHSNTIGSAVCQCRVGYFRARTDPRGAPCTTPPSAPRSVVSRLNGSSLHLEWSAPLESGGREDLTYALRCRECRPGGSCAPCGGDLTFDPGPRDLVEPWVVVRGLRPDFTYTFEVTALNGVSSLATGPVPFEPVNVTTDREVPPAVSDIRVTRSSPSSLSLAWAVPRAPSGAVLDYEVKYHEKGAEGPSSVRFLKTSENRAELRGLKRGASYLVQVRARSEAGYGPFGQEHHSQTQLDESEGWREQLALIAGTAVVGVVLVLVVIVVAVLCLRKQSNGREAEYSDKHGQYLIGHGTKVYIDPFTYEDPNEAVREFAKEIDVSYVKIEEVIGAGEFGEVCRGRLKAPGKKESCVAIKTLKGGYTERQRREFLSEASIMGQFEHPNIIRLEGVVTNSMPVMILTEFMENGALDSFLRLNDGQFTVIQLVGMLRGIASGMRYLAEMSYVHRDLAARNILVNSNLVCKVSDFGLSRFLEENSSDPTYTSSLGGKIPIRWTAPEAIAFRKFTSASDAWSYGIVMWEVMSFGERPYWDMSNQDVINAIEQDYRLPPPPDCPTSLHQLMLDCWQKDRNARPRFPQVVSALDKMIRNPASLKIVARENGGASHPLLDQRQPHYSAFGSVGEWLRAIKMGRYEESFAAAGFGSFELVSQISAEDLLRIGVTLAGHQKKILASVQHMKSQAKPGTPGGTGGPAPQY

[7] = target: T4, Ephrin type-B receptor 4 (Homo sapiens); details: at 10 µM
[8] = target: Receptor tyrosine-protein kinase erbB-4 (Homo sapiens) (UniProt Q15303); details: at 1 µM
Sequence of Receptor tyrosine-protein kinase erbB-4 (Homo sapiens) (Q15303 whole entry): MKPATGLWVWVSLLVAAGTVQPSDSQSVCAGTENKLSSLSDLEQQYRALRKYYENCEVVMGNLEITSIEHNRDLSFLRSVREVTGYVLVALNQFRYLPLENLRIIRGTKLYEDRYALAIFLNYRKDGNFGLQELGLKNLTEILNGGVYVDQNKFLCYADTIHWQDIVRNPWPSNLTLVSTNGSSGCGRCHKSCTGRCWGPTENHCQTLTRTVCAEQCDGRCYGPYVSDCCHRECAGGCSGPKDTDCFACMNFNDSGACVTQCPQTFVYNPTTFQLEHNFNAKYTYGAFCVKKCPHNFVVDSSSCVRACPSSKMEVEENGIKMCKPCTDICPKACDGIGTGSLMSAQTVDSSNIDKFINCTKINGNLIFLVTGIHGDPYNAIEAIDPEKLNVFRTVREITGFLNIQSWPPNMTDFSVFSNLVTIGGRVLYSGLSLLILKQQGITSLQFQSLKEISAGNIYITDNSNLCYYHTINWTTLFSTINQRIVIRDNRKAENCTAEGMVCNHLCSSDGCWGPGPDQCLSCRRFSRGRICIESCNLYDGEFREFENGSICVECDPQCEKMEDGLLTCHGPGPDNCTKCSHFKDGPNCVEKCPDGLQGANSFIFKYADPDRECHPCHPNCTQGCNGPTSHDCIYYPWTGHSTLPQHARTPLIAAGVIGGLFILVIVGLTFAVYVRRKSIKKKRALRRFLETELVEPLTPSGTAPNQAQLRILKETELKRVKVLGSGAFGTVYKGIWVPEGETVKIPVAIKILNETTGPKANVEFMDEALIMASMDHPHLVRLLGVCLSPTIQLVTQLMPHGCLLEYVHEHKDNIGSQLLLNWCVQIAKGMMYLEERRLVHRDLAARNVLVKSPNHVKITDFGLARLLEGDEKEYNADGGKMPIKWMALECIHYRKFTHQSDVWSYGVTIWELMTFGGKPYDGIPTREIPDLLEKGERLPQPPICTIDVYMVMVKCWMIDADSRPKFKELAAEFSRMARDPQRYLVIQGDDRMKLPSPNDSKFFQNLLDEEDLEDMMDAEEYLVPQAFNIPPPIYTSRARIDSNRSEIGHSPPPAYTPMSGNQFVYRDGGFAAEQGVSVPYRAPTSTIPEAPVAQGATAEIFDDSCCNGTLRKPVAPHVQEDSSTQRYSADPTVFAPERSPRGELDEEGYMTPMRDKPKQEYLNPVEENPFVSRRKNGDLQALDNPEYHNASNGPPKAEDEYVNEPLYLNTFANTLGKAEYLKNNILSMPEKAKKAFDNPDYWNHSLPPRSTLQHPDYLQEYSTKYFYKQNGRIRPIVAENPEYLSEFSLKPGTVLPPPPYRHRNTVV

[9] = target: Receptor tyrosine-protein kinase erbB-4 (Homo sapiens) (UniProt Q15303); details: at 10 µM
[10] = target: Focal adhesion kinase 1 (Homo sapiens) (UniProt Q05397); details: at 1 µM
Sequence of Focal adhesion kinase 1 (Homo sapiens) (Q05397 2-1052 limits assumed): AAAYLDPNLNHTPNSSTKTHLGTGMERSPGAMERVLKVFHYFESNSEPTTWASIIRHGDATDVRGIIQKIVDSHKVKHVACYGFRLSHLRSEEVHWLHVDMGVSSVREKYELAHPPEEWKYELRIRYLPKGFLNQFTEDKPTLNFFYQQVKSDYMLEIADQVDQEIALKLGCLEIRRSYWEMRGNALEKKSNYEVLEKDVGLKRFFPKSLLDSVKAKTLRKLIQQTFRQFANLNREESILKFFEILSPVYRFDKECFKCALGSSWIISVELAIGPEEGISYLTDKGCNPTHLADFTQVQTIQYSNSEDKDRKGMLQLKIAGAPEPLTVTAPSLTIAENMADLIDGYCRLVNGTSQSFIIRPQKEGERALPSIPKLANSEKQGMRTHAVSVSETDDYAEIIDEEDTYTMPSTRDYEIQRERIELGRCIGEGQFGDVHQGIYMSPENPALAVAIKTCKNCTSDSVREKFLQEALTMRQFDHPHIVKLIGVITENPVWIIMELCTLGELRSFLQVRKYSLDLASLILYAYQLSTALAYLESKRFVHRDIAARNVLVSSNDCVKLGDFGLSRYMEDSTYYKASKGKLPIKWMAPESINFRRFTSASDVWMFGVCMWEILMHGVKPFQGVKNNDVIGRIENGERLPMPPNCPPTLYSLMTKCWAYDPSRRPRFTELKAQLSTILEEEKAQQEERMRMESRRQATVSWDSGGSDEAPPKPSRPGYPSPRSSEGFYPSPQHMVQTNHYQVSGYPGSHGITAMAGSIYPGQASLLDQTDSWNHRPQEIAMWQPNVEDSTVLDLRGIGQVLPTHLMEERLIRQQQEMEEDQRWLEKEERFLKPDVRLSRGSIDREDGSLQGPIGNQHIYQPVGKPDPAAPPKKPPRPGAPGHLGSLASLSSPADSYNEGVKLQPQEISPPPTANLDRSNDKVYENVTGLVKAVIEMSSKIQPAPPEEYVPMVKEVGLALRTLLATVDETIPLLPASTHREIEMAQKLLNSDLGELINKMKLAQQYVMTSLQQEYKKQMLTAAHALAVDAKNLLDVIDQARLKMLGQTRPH

[11] = target: Focal adhesion kinase 1 (Homo sapiens) (UniProt Q05397); details: at 10 µM
[12] = target: Fibroblast growth factor receptor 1 (Homo sapiens) (UniProt P11362); details: at 1 µM
[13] = target: Fibroblast growth factor receptor 1 (Homo sapiens) (UniProt P11362); details: at 10 µM
[14] = target: Fibroblast growth factor receptor 2 (Homo sapiens) (UniProt P21802); details: at 1 µM
Sequence of Fibroblast growth factor receptor 2 (Homo sapiens) (P21802 22-821 limits assumed): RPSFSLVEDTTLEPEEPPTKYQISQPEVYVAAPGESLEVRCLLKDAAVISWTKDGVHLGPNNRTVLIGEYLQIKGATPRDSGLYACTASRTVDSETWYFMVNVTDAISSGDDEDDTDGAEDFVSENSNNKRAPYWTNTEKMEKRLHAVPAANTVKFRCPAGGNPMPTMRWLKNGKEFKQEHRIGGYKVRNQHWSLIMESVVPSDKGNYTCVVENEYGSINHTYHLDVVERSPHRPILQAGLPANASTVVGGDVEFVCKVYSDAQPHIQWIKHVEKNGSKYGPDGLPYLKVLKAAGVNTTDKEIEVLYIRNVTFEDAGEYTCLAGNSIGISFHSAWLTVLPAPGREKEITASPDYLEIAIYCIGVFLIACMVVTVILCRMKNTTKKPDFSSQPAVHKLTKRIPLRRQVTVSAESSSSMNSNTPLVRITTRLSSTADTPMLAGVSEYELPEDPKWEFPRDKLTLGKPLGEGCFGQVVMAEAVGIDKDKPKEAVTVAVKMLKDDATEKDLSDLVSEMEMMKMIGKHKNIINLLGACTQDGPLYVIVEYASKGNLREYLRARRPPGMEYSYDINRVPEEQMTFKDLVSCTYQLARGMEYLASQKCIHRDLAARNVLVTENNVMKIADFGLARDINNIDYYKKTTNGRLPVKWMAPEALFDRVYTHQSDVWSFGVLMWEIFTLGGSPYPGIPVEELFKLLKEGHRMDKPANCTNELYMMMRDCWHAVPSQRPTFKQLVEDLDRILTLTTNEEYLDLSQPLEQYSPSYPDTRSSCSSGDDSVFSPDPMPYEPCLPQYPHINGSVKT

[15] = target: Fibroblast growth factor receptor 2 (Homo sapiens) (UniProt P21802); details: at 10 µM
[16] = target: Fibroblast growth factor receptor 3 (Homo sapiens) (UniProt P22607); details: at 1 µM
Sequence of Fibroblast growth factor receptor 3 (Homo sapiens) (P22607 23-806 limits assumed): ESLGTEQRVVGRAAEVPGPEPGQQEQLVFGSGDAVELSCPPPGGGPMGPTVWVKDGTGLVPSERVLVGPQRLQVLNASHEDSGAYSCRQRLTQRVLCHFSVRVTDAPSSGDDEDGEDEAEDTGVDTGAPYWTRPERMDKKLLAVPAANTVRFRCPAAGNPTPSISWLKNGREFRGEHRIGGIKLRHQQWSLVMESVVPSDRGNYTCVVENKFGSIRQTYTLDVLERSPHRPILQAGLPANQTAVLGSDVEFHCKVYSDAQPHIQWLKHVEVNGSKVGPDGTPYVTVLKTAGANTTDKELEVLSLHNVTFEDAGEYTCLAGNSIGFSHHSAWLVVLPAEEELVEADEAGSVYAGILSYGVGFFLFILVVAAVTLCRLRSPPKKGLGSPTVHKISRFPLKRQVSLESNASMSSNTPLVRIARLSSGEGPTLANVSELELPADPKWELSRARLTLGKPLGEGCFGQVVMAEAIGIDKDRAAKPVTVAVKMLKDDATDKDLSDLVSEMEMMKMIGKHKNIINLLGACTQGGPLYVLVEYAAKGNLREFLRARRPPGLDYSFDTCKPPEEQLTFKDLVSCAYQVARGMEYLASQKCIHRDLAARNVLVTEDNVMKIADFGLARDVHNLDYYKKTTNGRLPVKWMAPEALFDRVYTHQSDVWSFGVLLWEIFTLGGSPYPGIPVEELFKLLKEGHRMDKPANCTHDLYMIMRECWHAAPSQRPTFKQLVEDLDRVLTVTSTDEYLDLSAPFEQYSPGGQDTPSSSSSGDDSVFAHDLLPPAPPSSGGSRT

[17] = target: Fibroblast growth factor receptor 3 (Homo sapiens) (UniProt P22607); details: at 10 µM
[18] = target: Fibroblast growth factor receptor 4 (Homo sapiens) (UniProt P22455); details: at 1 µM
Sequence of Fibroblast growth factor receptor 4 (Homo sapiens) (P22455 22-802 limits assumed): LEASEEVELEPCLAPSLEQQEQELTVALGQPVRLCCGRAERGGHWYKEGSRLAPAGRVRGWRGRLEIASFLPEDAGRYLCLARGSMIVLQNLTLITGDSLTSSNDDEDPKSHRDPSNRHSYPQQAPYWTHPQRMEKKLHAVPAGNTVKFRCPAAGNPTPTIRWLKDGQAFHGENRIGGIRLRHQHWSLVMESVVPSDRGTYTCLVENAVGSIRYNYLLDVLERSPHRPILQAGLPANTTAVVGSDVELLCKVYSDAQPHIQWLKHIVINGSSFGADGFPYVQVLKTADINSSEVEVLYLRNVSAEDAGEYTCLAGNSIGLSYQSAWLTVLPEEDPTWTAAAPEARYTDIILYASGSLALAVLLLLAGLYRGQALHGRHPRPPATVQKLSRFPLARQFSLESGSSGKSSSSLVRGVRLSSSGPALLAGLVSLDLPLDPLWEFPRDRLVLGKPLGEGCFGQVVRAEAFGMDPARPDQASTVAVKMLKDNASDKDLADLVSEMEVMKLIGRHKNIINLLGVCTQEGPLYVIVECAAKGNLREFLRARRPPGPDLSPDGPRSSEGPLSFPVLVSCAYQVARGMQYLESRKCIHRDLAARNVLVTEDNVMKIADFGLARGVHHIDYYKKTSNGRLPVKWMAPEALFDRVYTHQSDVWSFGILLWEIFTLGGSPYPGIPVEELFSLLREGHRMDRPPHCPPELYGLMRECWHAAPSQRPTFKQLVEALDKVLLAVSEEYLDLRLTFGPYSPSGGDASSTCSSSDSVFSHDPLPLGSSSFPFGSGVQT

[19] = target: Fibroblast growth factor receptor 4 (Homo sapiens) (UniProt P22455); details: at 10 µM
[20] = target: Tyrosine-protein kinase Fer (Homo sapiens) (UniProt P16591); details: at 1 µM

SMILES | residual activity [1] | residual activity [2] | residual activity [3] | residual activity [4] | residual activity [5] | residual activity [6] | residual activity [7] | residual activity [8] | residual activity [9] | residual activity [10] | residual activity [11] | residual activity [12] | residual activity [13] | residual activity [14] | residual activity [15] | residual activity [16] | residual activity [17] | residual activity [18] | residual activity [19] | residual activity [20]
Cc1ccc(S(=O)(=O)/C=C/C#N)cc1 | 92% | 122% | 126% | 118% (inactive) | 111% | 97% | 90% | 95% | 90% | 105% | 102% | 91% | 82% | 108% | 89% | 118% | 118% | 115% | 106% | 101%
COc1ccc(OC)c2c(=S)c3ccccc3[nH]c12 | 83% | 114% | 118% | 114% (inactive) | 101% | 97% | 102% | 80% | 77% | 91% | 108% | 116% | 82% | 97% | 85% | 129% | 113% | 112% | 88% | 98%
O=C(Nc1cccc(Nc2cc(Nc3cccc(C(F)(F)F)c3)ncn2)c1)C1CC1 | 69% | 101% | 99% | 90% (inactive) | 100% | 97% | 82% | 71% | 88% | 130% | 79% | 97% | 58% | 94% | 101% | 112% | 111% | 90% | 90% | 112%
